Source: PubChem BioAssay AID488841 (Sanford-Burnham Center for Chemical Genomics, 2010)
Among all 1,400 compounds or so, about 380 (27%) were called active.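 How the source made its calls: active means mean inhibition above 50% across duplicate retests at 10 µM; inactive means the rest.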 This is one part of the list.

Test: inhibition of NALP1/ASC/caspase-1 reporter signal in yeast, confirmation, NALP1 inhibitor project, S. cerevisiae, luminescence, single concentration (AID 488841);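 further: plate controls were DMSO in galactose medium for no effect and cells in plain SD medium for full effect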
Details: S. cerevisiae NALP1/ASC/Caspase-1 reporter, beta-gal luminescence; at 10 µM; hits give high values
With `CC(C)OC(=O)COc1ccc(-c2ccccc2)cc1` the inhibition was 25.2% (inactive). With `CN(C)C(CNC(=O)CCCOc1ccccc1)c1ccco1` (stereo not given) the inhibition was 30.6% (inactive). With `O=C1CCCc2ccccc2N1Cc1ccc(Cl)cc1Cl` the inhibition was 28.2% (inactive). In the case of `COc1cc(NC(=O)c2cccs2)cc(OC)c1`, the inhibition was 78.8% (active). In the case of `COC(=O)C(Cc1ccccc1)NC(=O)COc1ccc(C(C)(C)C)cc1` (stereo not given), the inhibition was 36.6% (inactive). With `CCN1CCN(c2cc3c(cc2F)c(=O)c(C(=O)O)cn3C2CC2)CC1` the inhibition was 14.2% (inactive). With `CCCCCCCCCCCCCCCC[n+]1cccc(C(=O)N(CC)CC)c1` the inhibition was 80.4% (active). For `COc1ccc(C(C)C)cc1S(=O)(=O)n1cnc(C)c1`, the inhibition was 18.5% (inactive). In the case of `Cc1cccc(C)c1OCC(=O)Nn1c(=O)[nH]c2ccccc2c1=O`, the inhibition was 32.6% (inactive). For `O=C1/C(=C/c2ccco2)Cc2ccccc21`, the inhibition was 38.1% (inactive). With `COc1ccc(N(CCC#N)S(=O)(=O)c2ccc(Cl)cc2)cc1` the inhibition was 26.2% (inactive). For `COc1ccc(-c2cc(-c3cc(OC)ccc3O)[nH]n2)cc1`, the inhibition was 49.4% (inactive). In the case of `O=S(=O)(CC12C3C4C5C1C2C(Br)(C43)C51OCCO1)c1ccccc1` (stereo not given), the inhibition was 40% (inactive). In the case of `COc1cc(N2C(=O)CSC2=S)cc(OC)c1OC`, the inhibition was 78.7% (active). For `Cc1ccccc1OCC(=O)Nc1cccc(N(C)S(C)(=O)=O)c1`, the inhibition was 18.4% (inactive). For `CC/C(=N\NC(=O)c1ccccc1Cl)c1ccc(Br)s1`, the inhibition was 38.6% (inactive). In the case of `COc1ccccc1NC(=O)C1=C(C)NC(=O)NC1c1cccs1` (stereo not given), the inhibition was 27.1% (inactive). For `COc1ccc(OCCCC(=O)NCCc2ccccc2)cc1`, the inhibition was 60.8% (active). With `CCSc1nnc(NC(=O)c2ccccc2)s1` the inhibition was 83.2% (active). For `CC(C)NC(=O)CCCOc1ccc(Cl)cc1Cl`, the inhibition was 54.9% (active). In the case of `CCOC(=O)/C=C/C(=O)Nc1cccc([N+](=O)[O-])c1`, the inhibition was 66.3% (active). For `CCOC(=O)C1CCCN(Cc2ccc(OCC)cc2)C1` (stereo not given), the inhibition was 41.2% (inactive). In the case of `CN1CCc2cccc3c2[C@@H]1Cc1ccc(O)c(O)c1-3`, the inhibition was 71.3% (active). In the case of `Cc1ccc(NC(=O)N(C2CCCCC2)C(C)c2cccnc2)cc1C` (stereo not given), the inhibition was 32.9% (inactive). For `CC1CCN(Cc2ccc(-c3nn[nH]n3)cc2)CC1`, the inhibition was 21.2% (inactive). In the case of `O=[N+]([O-])c1ccc2cn(-c3ccccc3)nc2c1`, the inhibition was 40.4% (inactive). For `CN(C)Cc1ccccc1COc1ccccc1`, the inhibition was 23.2% (inactive). For `O=C(Nc1cccc(-c2cn3ccccc3n2)c1)c1cccc(Cl)c1`, the inhibition was 39.9% (inactive). For `Cc1ccc(Nc2nc(N)c([N+](=O)[O-])c(NCc3ccco3)n2)cc1C`, the inhibition was 60.3% (active). For `CCOc1ccc(NC(=O)c2csc3c2CCCC3)cc1`, the inhibition was 52.4% (active). In the case of `O=C(O)[C@@H](c1ccccc1)N1Cc2ccccc2C1=O`, the inhibition was 26.9% (inactive). In the case of `O=[N+]([O-])/C=C/c1ccc2c(ccn2Cc2ccccc2)c1`, the inhibition was 99.9% (active). For `COc1ccc(-c2csc(N3C(=O)C4C5c6ccccc6C(c6ccccc65)[C@@H]4C3=O)n2)cc1` (stereo not given in full), the inhibition was 45.8% (inactive). With `Cc1cc(=O)n2ccccc2c1C#N` the inhibition was 9.65% (inactive). With `Cc1ccc(-n2nnnc2C(Cl)c2nnnn2-c2ccc(C)cc2)cc1` the inhibition was 71.5% (active). With `COc1ccccc1OCCCCN1CCN(c2ccccc2OC)CC1` the inhibition was 17.7% (inactive). With `CN(C)c1ccc(N=C/C=C2/N(C)c3ccccc3C2(C)C)cc1` the inhibition was 47.2% (inactive). For `COc1ccc(CCN(C)C2CC(=O)N(c3ccccc3)C2=O)cc1OC` (stereo not given), the inhibition was 45% (inactive). With `CSc1ccccc1NC(=O)Nc1ccccc1Cl` the inhibition was 30% (inactive). For `Cc1nc(-c2ccccc2)cn2c1nc1ccccc12`, the inhibition was 49% (inactive). For `O=C(Nc1cccc(F)c1)c1ccc(CSc2ccccc2)o1`, the inhibition was 37.8% (inactive). For `CC(C)c1nc2sc3c(=O)[nH]c(=S)[nH]c3c2c2c1CCC2`, the inhibition was 30.2% (inactive). With `CN1CCN(S(=O)(=O)c2ccc(Br)c3nsnc23)CC1` the inhibition was 19.9% (inactive). With `Nc1ccc(C(=O)c2cccs2)cc1` the inhibition was 44% (inactive). For `CC(C)c1ccc(-c2c(C#N)c(N)nc3c2CCCCC3)cc1`, the inhibition was 23.8% (inactive). With `O=C(Oc1ccc(/C=N/NC(=O)c2ccccc2O)cc1)c1ccccc1` the inhibition was 30.9% (inactive). With `Cc1cc(Br)ccc1OCCCCN1CCC(C)CC1` the inhibition was 52.2% (active). For `O=C1/C(=C/c2cccnc2)SC(=S)N1C1CCS(=O)(=O)C1` (stereo not given), the inhibition was 44.6% (inactive). In the case of `Cc1[nH]c2ccccc2c1C(=O)CSc1nc2ncc(Cl)cc2[nH]1`, the inhibition was 25.4% (inactive). With `CN1/C(=C\C(=O)Nc2ccc(Cl)cc2)C(C)(C)c2ccccc21` the inhibition was 42.2% (inactive). With `CCc1ccc(CC(=S)N2CCOCC2)cc1` the inhibition was 42.3% (inactive). For `COc1ccc(S(=O)(=O)N(CC(=O)N2CCOCC2)Cc2ccccc2)cc1C`, the inhibition was 22.4% (inactive). For `CCNc1ccc(Br)cc(C(=O)/C=C/c2c(Cl)cccc2Cl)c1=O`, the inhibition was 39.5% (inactive). With `Cc1ccnc(NS(=O)(=O)c2ccc(NC(=O)CSc3nc(-c4ccccc4)cc(=O)[nH]3)cc2)n1` the inhibition was 12.6% (inactive). In the case of `Clc1cccc(OCCN2CCN(CCOc3cccc(Cl)c3)CC2)c1`, the inhibition was 60.4% (active). In the case of `Cc1c(Cl)cccc1NC(=O)c1cccc(OC(F)F)c1`, the inhibition was 53% (active). For `O=C(CNC(c1ccccc1)c1ccccc1)Nc1c(F)cccc1F`, the inhibition was 26.1% (inactive). With `COc1ccc(OC)c(/C=c2\sc3nc(-c4cccs4)nn3c2=O)c1` the inhibition was 28.1% (inactive). In the case of `C#C[C@]1(O)CC[C@H]2[C@@H]3CCC4=C(CCC(=O)C4)[C@H]3CC[C@@]21C`, the inhibition was 59.2% (active). In the case of `CNC(=O)c1ccsc1NC(=O)c1sc2ccccc2c1Cl`, the inhibition was 33.5% (inactive).
